Measurements: PubChem BioAssay AID504905 (The Scripps Research Institute Molecular Screening Center, 2011)
The list shows a part of the results. A number with no mark means an inactive call. Activity calls are given as the source filed them. No stated cut-off is given here; in the data, active means activation above about 17%; inactive means the rest.

Each molecule was assayed against 5-hydroxytryptamine receptor 5A (Homo sapiens) (UniProt P47898) (assay: activation of human 5-HT5A receptor – cell-based, luminescence, counter-screen for OPRM1-OPRD1 heterodimer agonist project (AID 504905;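 further: 0% = vehicle-treated cells and 100% = reference agonist response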)). Conditions: HTR5A agonist counterscreen, at 9.3 µM, hits give high values.
Chain of 5-hydroxytryptamine receptor 5A (Homo sapiens) (P47898 whole entry, looked up): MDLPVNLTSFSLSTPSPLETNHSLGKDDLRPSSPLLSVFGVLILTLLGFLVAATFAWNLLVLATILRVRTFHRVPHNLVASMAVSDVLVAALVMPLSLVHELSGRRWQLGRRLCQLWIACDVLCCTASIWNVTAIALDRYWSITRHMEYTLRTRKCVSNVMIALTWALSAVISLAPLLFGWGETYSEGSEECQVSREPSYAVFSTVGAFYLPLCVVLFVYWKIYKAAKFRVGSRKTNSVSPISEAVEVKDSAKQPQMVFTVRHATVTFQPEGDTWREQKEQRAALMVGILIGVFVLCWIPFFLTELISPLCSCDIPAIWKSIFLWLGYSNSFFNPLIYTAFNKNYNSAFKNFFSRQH

Point of comparison: O=C(NC1=CC(=O)c2ccccc2C1=O)c1ccccc1, activation 3.59%. Against it:
- COc1ccc(C2Nc3ccccc3C(=O)N2c2ccc(F)cc2)cc1Cn1nnc2ccccc21 (stereo unspecified) — lower, 2.9%
- N#C/C(=C(/O)COC(=O)COc1ccc(Cl)cc1)c1nc2ccccc2[nH]1 — higher, 9.3%
- Cc1ccc(CN(C(=O)c2sc3ccccc3c2Cl)C2CCS(=O)(=O)C2)cc1 (stereo unspecified) — lower, 1.71%
- COc1ccccc1C(CNC(=O)c1ccc(C)c(S(=O)(=O)N2CCCCC2)c1)N(C)C (stereo unspecified) — lower, 0.79%
- Cc1cc(C)cc(C(=O)N(CCc2ccccc2)C2=CC3CCC(C2)N3C)c1 (stereo unspecified) — lower, -1.9%
- Cc1ccc(CNC(=O)CC(NC(=O)c2ccccc2)c2ccccc2)cc1 (stereo unspecified) — lower, -9.71%
- COc1cccc(/C=N/Nc2cc(C)nc(-c3ccccc3O)n2)c1O — lower, 0.01%
- CCC(C(=O)OCC(=O)Nc1ccc(C(=O)Nc2ccc(OC)cc2)cc1)c1ccccc1 (stereo unspecified) — higher, 5.87%
- CC(c1cccnc1)N(CCN(C)C)C(=O)Nc1ccc(Cl)c(Cl)c1 (stereo unspecified) — lower, -6.75%
- Cc1ccc(OCC(=O)Nc2ccc(NC(=O)c3cccs3)cc2)c(C)c1 — higher, 8.16%
- CN(CC(=O)Nc1ccc(Cl)cc1)C(=O)c1ccc(COc2ccccc2)cc1 — higher, 5.21%
- CCc1ccc(C(CNc2nc(C(F)(F)F)nc3ccccc23)N(C)C)cc1 (stereo unspecified) — lower, -2.05%
- COC(=O)c1ccc(C23CC4(C2)[C@H](CN(Cc2cccnc2)[C@@H]4c2ccccc2)C3c2ccc(Cl)nc2)cc1 (stereo partly specified) — higher, 5.91%
- CCCC(=O)NC(C)C(c1cccs1)N1CCN(c2ccccc2)CC1 (stereo unspecified) — lower, -1.26%
- C=C(C)COc1ccc(-c2n[nH]c(C)c2-c2ccccc2)c(O)c1 — higher, 5.34%
- CCNS(=O)(=O)c1ccc(NC(=O)Nc2cccc(OC)c2)cc1 — lower, 3.27%
- COc1ccc(C(CNCC(=O)Nc2ccccc2F)N(C)C)cc1 (stereo unspecified) — higher, 5.09%
- COc1ccc(SC[C@H](Cc2ccccc2)N2CCN(CCc3ccccc3)CCC2=O)cc1 — lower, -1.8%
- N#CC(C(=O)c1ccc(S(=O)(=O)N2CCCCCC2)cc1)c1nc2ccccc2[nH]1 (stereo unspecified) — higher, 5.09%

With CN(C)C(CNC(=O)c1cc2ccccc2o1)c1ccccc1 (stereo unspecified) the activation was 46.9% (active).
